Data published in the supplement of paper PMC8728848.
This is one part of a sample in which the strongest signals are shown more often than they occur.

Tests used:
Assay in all cases: glycan array binding signal (z-score within array); higher = stronger binding
Details in all cases: glycan notation: IUPAC condensed, linker removed
[1] = target: Fuc(a1-2)Gal(b1-3)GalNAc(a1-3)[Fuc(a1-2)]Gal(b1-4)Glc
Procedure, shortened: (§1)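 The binding signal is a Z-score computed within each array and averaged over linkers. Arrays of the same protein sequence at different concentrations or buffers were also averaged together. Data originate from 3228 arrays in the Consortium for Functional Glycomics database, kept only where the protein sequence was available.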

[2] = target: Fuc(a1-2)Gal(b1-3)[Fuc(a1-4)]GlcNAc(b1-2)Man(a1-3)[Fuc(a1-2)Gal(b1-3)[Fuc(a1-4)]GlcNAc(b1-2)Man(a1-3)]Man(b1-4)GlcNAc(b1-4)GlcNAc
Procedure, shortened: as §1

[3] = target: Fuc(a1-2)Gal(b1-4)GlcNAc(b1-3)Gal(b1-4)GlcNAc(b1-2)Man(a1-3)[Fuc(a1-2)Gal(b1-4)GlcNAc(b1-3)Gal(b1-4)GlcNAc(b1-2)Man(a1-6)]Man(b1-4)GlcNAc(b1-4)GlcNAc
Procedure, shortened: as §1

[4] = target: Fuc(a1-2)Gal(b1-4)[Fuc(a1-3)]GlcNAc(b1-2)[Fuc(a1-2)Gal(b1-4)[Fuc(a1-3)]GlcNAc(b1-4)]Man(a1-3)[Fuc(a1-2)Gal(b1-4)[Fuc(a1-3)]GlcNAc(b1-2)Man(a1-6)]Man(b1-4)GlcNAc(b1-4)GlcNAc
Procedure, shortened: as §1

[5] = target: Fuc(a1-2)Gal6S(b1-3)GlcNAc6S
Procedure, shortened: as §1

Fuc(a1-2)[Gal(a1-3)]Gal = target: Fuc(a1-2)[Gal(a1-3)]Gal
Procedure, shortened: as §1

[6] = target: Fuc(a1-2)[Gal(a1-3)]Gal(b1-3)GlcNAc(b1-3)GalNAc
Procedure, shortened: as §1

[7] = target: Fuc(a1-2)[GalNAc(a1-3)]Gal(b1-3)GlcNAc(b1-2)Man(a1-3)[Fuc(a1-2)[GalNAc(a1-3)]Gal(b1-3)GlcNAc(b1-2)Man(a1-6)]Man(b1-4)GlcNAc(b1-4)[Fuc(a1-6)]GlcNAc
Procedure, shortened: as §1

[8] = target: Fuc(a1-2)[GalNAc(a1-3)]Gal(b1-3)GlcNAc(b1-6)GalNAc
Procedure, shortened: as §1

[9] = target: Fuc(a1-2)[GalNAc(a1-4)]Gal(b1-4)GlcNAc
Procedure, shortened: as §1

[10] = target: Fuc(a1-3)[Gal(b1-4)]GlcNAc(b1-3)Gal(b1-4)[Fuc(a1-3)]GlcNAc(b1-3)Gal(b1-4)[Fuc(a1-3)]GlcNAc
Procedure, shortened: as §1

[11] = target: Gal(a1-3)Fuc(a1-2)Gal(b1-4)GlcNAc(b1-3)[Gal(a1-3)Fuc(a1-2)Gal(b1-4)GlcNAc(b1-6)]GalNAc
Procedure, shortened: as §1

Gal(a1-3)Gal(b1-3)GlcNAc = target: Gal(a1-3)Gal(b1-3)GlcNAc
Procedure, shortened: as §1

[12] = target: Gal(a1-3)Gal(b1-4)GlcNAc(b1-2)Man(a1-3)[Gal(a1-3)Gal(b1-4)GlcNAc(b1-2)Man(a1-6)]Man(b1-4)GlcNAc(b1-4)GlcNAc
Procedure, shortened: as §1

[13] = target: Gal(a1-4)Gal(b1-3)GlcNAc(b1-2)Man(a1-3)[Gal(a1-4)Gal(b1-3)GlcNAc(b1-2)Man(a1-6)]Man(b1-4)GlcNAc(b1-4)GlcNAc
Procedure, shortened: as §1

[14] = target: Gal(a1-4)Gal(b1-4)GlcNAc(b1-3)Gal(b1-4)Glc
Procedure, shortened: as §1

[15] = target: Gal(b1-3)GlcNAc(a1-6)Gal(b1-4)GlcNAc
Procedure, shortened: as §1

Gal(b1-3)GlcNAc6S = target: Gal(b1-3)GlcNAc6S
Procedure, shortened: as §1

[16] = target: Gal(b1-3)[Neu5Ac(a2-6)]GlcNAc(b1-4)Gal(b1-4)Glc
Procedure, shortened: as §1

[17] = target: Gal(b1-4)GlcNAc(b1-2)Man(a1-3)Man(b1-4)GlcNAc(b1-4)GlcNAc
Procedure, shortened: as §1

[18] = target: Gal(b1-4)GlcNAc(b1-2)Man(a1-3)[Gal(b1-4)GlcNAc(b1-2)Man(a1-6)]Man(b1-4)GlcNAc(b1-4)GlcNAc
Procedure, shortened: as §1

[19] = target: Gal(b1-4)GlcNAc(b1-2)[Gal(b1-4)GlcNAc(b1-4)]Man(a1-3)[GlcNAc(b1-4)][Gal(b1-4)GlcNAc(b1-2)Man(a1-6)]Man(b1-4)GlcNAc(b1-4)GlcNAc
Procedure, shortened: as §1

[20] = target: Gal(b1-4)GlcNAc(b1-2)[Gal(b1-4)GlcNAc(b1-6)]Man(a1-6)[Gal(b1-4)GlcNAc(b1-2)Man(a1-3)]Man(b1-4)GlcNAc(b1-4)[Fuc(a1-6)]GlcNAc
Procedure, shortened: as §1

[21] = target: Gal(b1-4)GlcNAc(b1-3)Gal(b1-4)GlcNAc(b1-2)Man(a1-3)[Gal(b1-4)GlcNAc(b1-3)Gal(b1-4)GlcNAc(b1-2)Man(a1-6)]Man(b1-4)GlcNAc(b1-4)[Fuc(a1-6)]GlcNAc
Procedure, shortened: as §1

[22] = target: Gal(b1-4)GlcNAc(b1-3)Gal(b1-4)GlcNAc(b1-3)Gal(b1-4)GlcNAc(b1-2)Man(a1-3)[Gal(b1-4)GlcNAc(b1-3)Gal(b1-4)GlcNAc(b1-3)Gal(b1-4)GlcNAc(b1-2)Man(a1-6)]Man(b1-4)GlcNAc(b1-4)GlcNAc
Procedure, shortened: as §1

[23] = target: Gal(b1-4)GlcNAc(b1-3)Gal(b1-4)GlcNAc(b1-3)[Gal(b1-4)GlcNAc(b1-3)Gal(b1-4)GlcNAc(b1-6)]GalNAc
Procedure, shortened: as §1

Gal(b1-6)Gal = target: Gal(b1-6)Gal
Procedure, shortened: as §1

Gal3S(b1-4)Glc = target: Gal3S(b1-4)Glc
Procedure, shortened: as §1

Gal4S6S(b1-4)GlcNAc = target: Gal4S6S(b1-4)GlcNAc
Procedure, shortened: as §1

B1: FliC (Clostridium difficile) (protein)
chain: MRVNTNVSALIANNQMGRNVNGQSKSMEKLSSGVRIKRAADDAAGLAISEKMRAQIKGLDQAGRNVQDGISVVQTAEGSLEETGNILQRMRTLSLQSANEINNTEEREKIADELTQLKDEIERISSSTEFNGKKLLDGTSSTIRLQVGASYGTNVSGTSNNNNEIKIQLVNTASIMASAGITTASIGSMKAGGTTGTDAAKTMVSSLDAALKSLNSSRAKLGAQQNRLESTQNNLNNTLENVTAAESRIRDTDVASEMVNLSKMNILVQASQSMLAQANQQPQGVLQLLG
glycan array binding signal (z-score) [1]: 0.883 | glycan array binding signal (z-score) [2]: 0.721 | glycan array binding signal (z-score) [3]: 0.257 | glycan array binding signal (z-score) [4]: 0.298 | glycan array binding signal (z-score) [5]: 0.013 | glycan array binding signal (z-score) (Fuc(a1-2)[Gal(a1-3)]Gal): 0.187 | glycan array binding signal (z-score) [6]: 0.173 | glycan array binding signal (z-score) [7]: 1.26 | glycan array binding signal (z-score) [8]: -0.176 | glycan array binding signal (z-score) [9]: -0.165 | glycan array binding signal (z-score) [10]: -0.069 | glycan array binding signal (z-score) [11]: -0.356 | glycan array binding signal (z-score) (Gal(a1-3)Gal(b1-3)GlcNAc): 4.21 | glycan array binding signal (z-score) [12]: 8.29 | glycan array binding signal (z-score) [13]: 4.1 | glycan array binding signal (z-score) [14]: 0.243 | glycan array binding signal (z-score) [15]: -0.584 | glycan array binding signal (z-score) (Gal(b1-3)GlcNAc6S): -0.373 | glycan array binding signal (z-score) [16]: -0.467 | glycan array binding signal (z-score) [17]: -0.407 | glycan array binding signal (z-score) [18]: 0.049 | glycan array binding signal (z-score) [19]: -0.113 | glycan array binding signal (z-score) [20]: 0.28 | glycan array binding signal (z-score) [21]: 2.39 | glycan array binding signal (z-score) [22]: 2.15 | glycan array binding signal (z-score) [23]: 2.33 | glycan array binding signal (z-score) (Gal(b1-6)Gal): 0.447 | glycan array binding signal (z-score) (Gal3S(b1-4)Glc): -0.03 | glycan array binding signal (z-score) (Gal4S6S(b1-4)GlcNAc): -0.316
